Reference: PubChem BioAssay AID833 (The Scripps Research Institute Molecular Screening Center, 2007)
Out of some 16,000 compounds screened, about 80 (0.5%) were called active. Cut-off read from the data, not from the text of the source: active = activation above about 15%; inactive = the rest. Shown is part of a subset that was picked to be rich in actives.

Each compound was assayed against Galanin receptor type 2 (Rattus norvegicus) (UniProt O08726) (assay: agonists of rat galanin receptor 2 (GALR2) (AID 833)). Conditions: cell-based GALR2 agonist screen; at 10 µM; active compounds read high.
Chain of Galanin receptor type 2 (Rattus norvegicus) (O08726 whole entry, looked up): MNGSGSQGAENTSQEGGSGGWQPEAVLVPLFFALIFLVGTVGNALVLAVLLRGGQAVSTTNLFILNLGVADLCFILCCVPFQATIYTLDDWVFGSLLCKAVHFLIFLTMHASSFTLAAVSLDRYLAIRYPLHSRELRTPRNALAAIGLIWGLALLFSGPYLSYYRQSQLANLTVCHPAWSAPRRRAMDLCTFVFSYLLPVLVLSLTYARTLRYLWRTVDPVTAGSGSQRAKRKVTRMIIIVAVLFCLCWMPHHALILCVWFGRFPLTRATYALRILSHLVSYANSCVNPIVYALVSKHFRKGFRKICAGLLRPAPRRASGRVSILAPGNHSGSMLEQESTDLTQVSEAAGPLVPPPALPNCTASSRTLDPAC

| Compound | activation |
| --- | --- |
| COc1ccc(C(=O)NNC(=O)c2c(OC)cc(C(F)(F)F)cc2C(F)(F)F)cc1 | -1.51% (inactive) |
| COC(=O)c1sc(S(C)=O)c(-c2ccon2)c1C (configuration not stated) | -6.07% (inactive) |
| CCOC(=O)C(=CNc1nc(-c2ccc(Cl)cc2)cs1)C(=O)OCC | -6.21% (inactive) |
| COC(=O)c1cc(OC)c(OC)cc1NC(=O)c1ccccc1C(=O)O | 0.04% (inactive) |
| CS(=O)(=O)Nc1ccc(/C(N)=N/OC(=O)c2cccs2)cc1 | -5.51% (inactive) |
| O=C(NCCO)NCCSc1ccc(F)cc1 | -4.7% (inactive) |
| CCOc1c(N2CCCCC2)c(=O)c1=O | 24.1% (active) |
| O=[N+]([O-])c1ccc(-c2nnnn2Cc2c(Cl)cccc2Cl)cc1 | -2.65% (inactive) |
| O=C(NCc1csc(-c2cccs2)n1)Nc1ccccc1-c1ccccc1 | -9.54% (inactive) |
| Cc1ccc(N(C)NC(=O)Nc2ccc(Cl)cc2)nn1 | -6.34% (inactive) |
| CCCCNc1nc(N)ns1 | -3.61% (inactive) |
| CC1CC(NC(=O)/C(C#N)=C/c2ccc[nH]2)CC(C)(C)C1 (configuration not stated) | -10.3% (inactive) |
| Cc1ccc(OC(=O)c2cccc([N+](=O)[O-])c2)c(Br)c1 | 1.69% (inactive) |
| COC(=O)c1noc(C)c1-c1ccnn1C(=O)c1ccc(Cl)cc1 | -1.59% (inactive) |
| COc1ccc(/C=N/N2CCC(=O)Nc3ccccc32)c(OC)c1 | -4.04% (inactive) |
| Cc1nn2c(=O)c3c4c(sc3nc2[nH]c1=O)CCCC4 | 0.66% (inactive) |
| Cc1c(S(=O)(=O)N2CCOCC2)ccc(Cl)c1F | -9.66% (inactive) |
| Cn1c(SCC(=O)c2ccc(Cl)cc2)nnc1-c1cnccc1C(F)(F)F | -8.49% (inactive) |
| N#Cc1ccc(N2CCSCC2)cc1[N+](=O)[O-] | -4.09% (inactive) |
| CSc1nsc(SC)c1C(=O)NC(=O)NNc1ccc(F)c(Cl)c1 | -2.68% (inactive) |
| CSc1sc(C(=O)Nc2cccc(C(F)(F)F)c2)cc1S(=O)(=O)C(C)C | -6.93% (inactive) |
| CCc1ccnc(NS(=O)(=O)c2ccc3c(c2)OCCO3)c1 | -1.48% (inactive) |
| Cc1cc(C2=CSC3=NCCN23)ccc1Cl | -7.84% (inactive) |
| COc1ccc(S(=O)c2ccccc2C(=O)O)c(C(=O)O)c1 (configuration not stated) | -7.55% (inactive) |
| O=C(O)CC(CC(=O)Nc1cc(C(F)(F)F)ccc1N1CCOCC1)c1ccccc1 (configuration not stated) | -5.13% (inactive) |
| CSc1sc(C(=O)NC2CC2)c(-c2ccc(Cl)cc2)c1C#N | -8.05% (inactive) |

| Compound | activation |
| --- | --- |
| CS(=O)(=O)/N=C(\N)c1ccncc1 | -6.47% (inactive) |
| O=S(=O)(Oc1ccc(C2SCCS2)cc1)c1ccc(Br)cc1 | -1.98% (inactive) |
| Cn1cc(Br)c(-c2ccc(NC(=O)Nc3ccc(Cl)cc3)cc2)n1 | -8.08% (inactive) |
| CCOC(=O)C/C(N)=C(\C#N)C(=O)OCC | -2.73% (inactive) |
| Cc1cccc(-c2noc(NC(=O)O/N=C/c3ccccc3)n2)c1 | -3.45% (inactive) |
| CN(C)CCC(O)c1ccc2c(c1)OCCCCO2 (configuration not stated) | -8.25% (inactive) |
| N#Cc1sccc1Br | -7.39% (inactive) |
| N#C/C(=C\c1cccs1)C(=O)NCCc1c[nH]c2ccccc12 | -5.34% (inactive) |
| Cc1onc(-c2ccccc2)c1C(=O)Nc1ccc(/C(C#N)=C/c2ccccn2)cc1 | -2.22% (inactive) |
| Cc1oc(C(C)(C)C)cc1C(=O)NC1Cc2ccccc2C1 | -2.8% (inactive) |
| O=C(NC1Cc2ccccc2C1)c1nnc(-c2ccccc2)o1 | -5.35% (inactive) |
| CCOC(=O)c1ccc(NC)c(N)c1 | -7.18% (inactive) |
| CCOC(=O)Cn1cc(Cl)ccc1=O | -2.49% (inactive) |
| CSc1n[nH]c(=O)n1-c1cccc(C(F)(F)F)c1 | -7.62% (inactive) |
| CCCN(CCC)S(=O)(=O)c1ccc(C(=O)N2CC3CCC(CC3)C2)cc1 | -5.35% (inactive) |
| CC(C)[C@H]1COC(c2cccc(C3=N[C@@H](C(C)C)CO3)n2)=N1 | -5.78% (inactive) |
| N#CC(C#N)=CNc1c(F)cccc1Cl | -9.67% (inactive) |
| N/C(=N\OCc1noc(-c2ccsc2)n1)c1ccc(C(F)(F)F)cc1 | -8% (inactive) |
| Cc1cc(S(=O)(=O)O/N=C(\N)c2snnc2C)cc(C)c1F | -5.04% (inactive) |
| CCOC(=O)c1cc(Sc2ccccc2N)cc(C(=O)OCC)n1 | -3.83% (inactive) |
| O=[N+]([O-])c1ccc(-c2ccc(I)cc2)cc1 | -5.42% (inactive) |
| O=c1oc2c3ccccc3c3oc(=O)sc3c2s1 | 16.7% (active) |
| CC1=C(C(=O)O)N2C(=O)[C@H](NC(=O)[C@@H](N)c3ccccc3)C2SC1 (some centres not stated) | 22.8% (active) |
| N#CC1(C#N)C(c2ccc(Cl)c(Cl)c2)C1(C#N)C#N | -8.55% (inactive) |
| Cc1cc(S(=O)(=O)Oc2ccc(OCc3ccccc3)cc2)c(C)cc1Cl | -2.88% (inactive) |
| FC(F)(F)c1csc(N/N=C/c2ccccc2Cl)n1 | -13.1% (inactive) |

| Compound | activation |
| --- | --- |
| Cc1ccc(S(C)(=O)=NC(=O)NS(=O)(=O)Oc2ccc(Cl)cc2Cl)cc1 (configuration not stated) | -1.36% (inactive) |
| Oc1[nH]c2ccc(F)cc2c1N=NC(=S)NC1CC2C=CC1C2 (configuration not stated) | -9.63% (inactive) |
| c1ccc2c(c1)NC(C1Nc3ccccc3O1)O2 (configuration not stated) | -4.99% (inactive) |
| NS(=O)(=O)c1cc(C(F)(F)F)cc(C(F)(F)F)c1 | -4.46% (inactive) |
| c1ccc(CN2CCN(Cn3nnc4ccccc43)CC2)cc1 | -4.65% (inactive) |
| Cc1onc(-c2ccccc2Cl)c1NC(=O)N1c2ccc(F)cc2CCC1C (configuration not stated) | -4.64% (inactive) |
| O=C(Cc1cc(F)cc(F)c1)n1nccc1-c1cccs1 | -4.48% (inactive) |
| N/C(=N\OC(=O)c1ccc(Cl)cc1)c1cccc(CS(=O)(=O)c2ccccn2)c1 | -8.52% (inactive) |
| N#CC(C#N)=Cc1cccn1-c1ccc(C(F)(F)F)cc1 | -6.03% (inactive) |
| CS/C(=N\S(=O)(=O)c1ccccc1)NNc1ccccc1 | -3.17% (inactive) |
| O=S(=O)(CCSc1ccc(C(F)(F)F)cn1)CCSc1ccc(C(F)(F)F)cn1 | -4.73% (inactive) |
| Cn1cccc1-c1n[nH]c(=S)n1-c1ccc(Cl)cc1Cl | -4.04% (inactive) |
| COc1cc(C=C(C#N)C#N)cc(OC(C)=O)c1OC(C)=O | -8.12% (inactive) |
| COC(=O)c1sccc1S(=O)(=O)Nc1ccccc1Sc1ncnc2c(C)csc12 | -5.48% (inactive) |
| CNC(=S)NNC(=O)CSc1cccs1 | -6.57% (inactive) |
| Cn1cnnc1SC/C=C/c1ccccc1 | -6.61% (inactive) |
| CC1(C)CC(=O)C=C(N2CCOCC2)C1 | -5.82% (inactive) |
| CCOC(=O)NC(=S)NC12CC3CC(CC(C3)C1)C2 | -2.11% (inactive) |
| COc1ccc(C2CC(c3cccs3)=Nc3ccccc3S2)c(Cl)c1OC (configuration not stated) | -10.3% (inactive) |
| S=C1NCN(CCCn2ccnc2)CN1 | -6.28% (inactive) |
| Cc1onc(-c2ccccc2)c1CNS(=O)(=O)c1ccc2c(c1)OCCN2C | -3.66% (inactive) |
| Cc1nc(-c2cccnc2)nc(N2CCCN(Cc3ccc(F)cc3)CC2)c1Cl | -9.09% (inactive) |
| CSc1nsc(SC)c1C(=O)Nc1cc(C(F)(F)F)cc(C(F)(F)F)c1 | -4.92% (inactive) |
| CC(=O)c1ccc(NC(=O)OC2CCSC2)cc1 (configuration not stated) | -4.49% (inactive) |
| CCOC(=O)C(=CNc1ccc2n[nH]nc2c1)C(=O)OCC | -1.04% (inactive) |
| FC(F)(F)c1cccc(NC(=S)NNc2nccc(C(F)(F)F)n2)c1 | -8.08% (inactive) |

| Compound | activation |
| --- | --- |
| CN(C)/C=C/C(=O)c1cc(C(C)(C)C)cc(C(C)(C)C)c1O | -4.8% (inactive) |
| Cc1ccc(Sc2cc(C)c(C)cc2N)c(C)c1 | -6.96% (inactive) |
| NNC(=O)CC1C(=O)NCCN1Cc1c(Cl)cccc1Cl (configuration not stated) | -5.38% (inactive) |
| Cc1c(CC(=O)Oc2ccc([N+](=O)[O-])cc2)sc2ccc(Cl)cc12 | -2.58% (inactive) |
| COc1ccc(OC)c(CNC(=O)Cc2cccs2)c1 | -4.76% (inactive) |
| O=C(Nc1ccc(OC(F)F)cc1)Nc1coc(-c2ccccc2)c1 | -4.63% (inactive) |
| CC(C)(C)NC(=O)[C@@H]1C[C@@H]2CCCC[C@@H]2CN1C(=O)c1ccno1 | -7.29% (inactive) |
| O=C(CN1C(=O)/C(=C/c2ccccc2Cl)N=C1c1ccccc1)c1ccccc1 | 15.2% (active) |
| O=C(Nc1cccnc1Oc1ncnc2cc(Cl)ccc12)c1ccc(F)cc1 | -3.54% (inactive) |
| COC(=O)c1c(C(=O)OC)c2n(c1C)CCS2 | -6.88% (inactive) |
| O=C(NCc1cccnc1)Nc1cccc(NC(=O)NCc2cccnc2)c1F | -10% (inactive) |
| Fc1ccc(Oc2nc(Oc3ccc(F)cc3)nc(N3CCSCC3)n2)cc1 | -8.25% (inactive) |
| O=c1[nH]c2ccccc2s1 | -3.62% (inactive) |
| CS(=O)(=O)c1csc(C(=O)NCc2cccnc2)c1Cl | -6.55% (inactive) |
| CCOC(=O)CCC(=O)OC(C(=O)c1ccccc1)c1ccccc1 (configuration not stated) | -6.88% (inactive) |
| NS(=O)(=O)c1cc(Br)ccc1I | -1.14% (inactive) |
| CCOc1ccc(NC(=S)N2CCC(c3ccccc3OC)CC2)cc1 | -6.67% (inactive) |
| CCOC(=O)c1c(NC(=S)NC)sc2c1CCCC2 | -0.11% (inactive) |
| COc1cccc(OCc2ccccc2)c1C#N | -5.84% (inactive) |
| Cc1cc(C)nc(NC(=S)c2ccc(NC(=O)/C=C/C(=O)O)cc2)n1 | -5.82% (inactive) |
| Cc1onc(-c2ccccc2)c1CNS(=O)(=O)c1ccc(-c2ccccn2)s1 | -9.42% (inactive) |
| COC(=O)c1ccc2snnc2c1 | -2.44% (inactive) |
| N/C(CC(=O)Nc1ccc(F)c(Cl)c1)=N\O | -6.66% (inactive) |
| O=C(Nc1ccc(C(F)(F)F)cc1)Nc1ccccc1C(=O)O | -8.04% (inactive) |
